An excerpt weighted towards active compounds, which were near 2.9% of everything screened.
ADAM17 inh: inhibits human ADAM17; AID 720648; recombinant ADAM17, EDANS/DABCYL FRET peptide cleavage; 370,000 compounds, 0.83% hits; P78536; inhibition, % at 6.95 µM;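 active means inhibition above the mean of compounds lying between control limits plus 3 SD, set per campaign, cut at about 8.5% in these data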;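 further: 0% = DMSO-only wells as the low control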
PLCb3 inh: PLC-beta3 (human) inhibition, primary screen; Q01970; Purified PLC-beta3, fluorogenic substrate, fluorescence; inhibition, % at 12.2 µM; 370,000 compounds, 0.18% hits; in the data active means inhibition above about 11%;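 further: 0% = median of compound wells on plate and 100% = full blocker control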
ADAM10 inh: inhibits human ADAM10; O14672; 370,000 compounds, 0.62% hits; inhibition, % at 7 µM; recombinant ADAM10, EDANS/DABCYL FRET peptide cleavage, 3 h; AID 720582;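 active means inhibition above a per-campaign cutoff equal to the mean of compounds falling between control-based bounds plus 3 SD, cut at about 20% in these data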;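 further: 0% = DMSO wells while the 100% control is not disclosed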
KLK7 zymogen act: proKLK7 (human) activation, primary screen | 370,000 compounds, 0.9% hits | P49862 | purified proKLK7, EDANS-DABCYL substrate fluorescence; 100% is mature enzyme control, 0% vehicle | activation, % at 7 µM | AID 652039;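 active means activation above the mean of all tested compounds plus 3 SD, computed per campaign excluding outliers beyond control limits, cut at about 13% in these data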
PLC-gamma1 inh: inhibitors of human phospholipase C gamma1; purified PLC-gamma1, fluorogenic substrate, fluorescence; AID 720700; 370,000 compounds, 0.84% hits; inhibition, % at 12.2 µM; in the data active means inhibition above about 9.5%
proKLK7 act conf: confirmation of human kallikrein-7 zymogen activators | shares compounds with KLK7 zymogen act | purified proKLK7, EDANS-DABCYL substrate fluorescence; scaled: vehicle 0, mature enzyme 100 | activation, % at 7 µM | 3,200 compounds, 68% hits;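 active means activation, as change over the incubation, above the mean of all tested compounds plus 3 SD, cut at about 13% in these data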
EDANS-DABCYL int: optically interferes with EDANS-DABCYL signal, flagging KLK7 hits; shares compounds with KLK7 zymogen act; EDANS-DABCYL substrate fluorescence interference, no enzyme, 4 h; solvent 0%, active enzyme control 100%; activation, % at 7 µM; 3,200 compounds, 80% hits;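 active means activation above the all-compound mean plus 3 SD, ignoring values outside control-based bounds, cut at about 4.8% in these data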;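 further: value is the 4 h activation minus the activation read at time zero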
The depositor's hits bear a star; i = inactive; nt = not tested or not shown.

SMILES	ADAM17 inh	PLCb3 inh	ADAM10 inh	KLK7 zymogen act	PLC-gamma1 inh	proKLK7 act conf	EDANS-DABCYL int
COC(=O)C1CN(CCc2ccccc2)CCS(=O)(=O)N1Cc1ccc(Cl)cc1 (stereo not drawn)	0	0	-66	0	0	nt	nt
O=C(O)c1cc(-c2ccc(-c3ccc(F)cc3)o2)nc2ccccc12	-111	i	-328	33*	i	65*	76*
COc1cccc(NC(=O)N2CC[C@@H]3[C@H]2c2cc(-c4cccc(C#N)c4)ccc2N(C)[C@@H]3CO)c1	-65	i	-197	-7	i	nt	nt
CC(=O)Nc1ccc(S(=O)(=O)C(C#N)c2nc3ccccc3nc2NCCO)cc1 (stereo not drawn)	i	i	i	64*	i	66*	73*
CC(C)(C)CC(=O)Nc1ccc(-c2cn3cccnc3n2)cc1	i	i	i	74*	i	66*	65*
N#CCC(CNc1ncc(C(F)(F)F)cc1Cl)OC(=O)c1c(F)cccc1F (stereo not drawn)	8	7	11	0	-1	nt	nt
COC(=O)Cc1c(C)c2ccc(OC(=O)c3ccccc3)cc2oc1=O	i	i	i	422*	i	632*	512*
COc1ccc(C2=NS(=O)(=O)N(C)C(C(=O)NC3CCCCC3)=C2)cc1OC	-2	-19	-12	13*	-2	1	1
Cc1cc(N2CCN(C)CC2)nc2ccc(NC(=S)N3CCN(c4ccc(Cl)cc4)CC3)cc12	-189	-343	-435	15*	-235	2	3
CC(C)Cc1ccc(C(C)C(=O)Nc2cccnc2)cc1 (stereo not drawn)	-2	-2	-6	0	0	nt	nt
CC1CN(Cc2cc(=O)oc3cc(O)c(Cl)cc23)CC(C)O1 (stereo not drawn)	i	i	i	87*	i	73*	70*
CN1C=CC(=CC=C2C=CC(=O)C=C2)C=C1	-17	-470	-33	50*	-359	12	14*
CC(=O)Nc1ccc(S(=O)(=O)C(C#N)c2nc3ccccc3nc2NCCCO)cc1 (stereo not drawn)	i	i	i	39*	i	53*	69*
CC(C)NCC(O)c1cc(O)cc(O)c1 (stereo not drawn)	-3	-4	-14	1	-4	nt	nt
CCOCC(=O)Nc1ccc(-c2cn3cccnc3n2)cc1	i	i	i	39*	i	67*	79*
COc1ccccc1CC(=O)NNC(=O)c1cccs1	-1	3	-2	0	0	nt	nt
COC(=O)N1C[C@H](O)[C@H](O)C[C@@H]1c1ccccc1Br	-1	4	-3	0	1	nt	nt
COc1nc(N=C(N)N)nc2ccc(C)cc12	-89	-48	-323	17*	-45	6	9.5*
O=C(C[C@H]1CC[C@H](NC(=O)Nc2ccccc2F)[C@@H](CO)O1)NCc1ccc(-c2ccccc2)cc1	-2	2	3	0	-1	nt	nt
COc1ccc2[nH]c3c(=O)n(Cc4ccncc4)cnc3c2c1	-301	-169	i	13*	-114	7	9.8*
COCCN1C(=O)COc2ccccc2C1C(=O)NC(C)(C)C (stereo not drawn)	-3	3	-5	0	1	nt	nt
CC(C)(C)OC(=O)CN1c2cccc3cccc(c23)S1(=O)=O	-71	-234	-163	13*	-178	6	13*
CC(C)N(C(=O)[C@H]1CC(CC(=O)NCc2ccco2)C(=O)N2CCc3c([nH]c4ccccc34)[C@]12C)C(C)C (stereo partly drawn)	-2	3	-4	1	0	nt	nt
O=C(CSc1n[nH]c(=O)n1-c1cccnc1)Nc1ccccc1	-1	-5	10	0	0	nt	nt
COc1ccccc1OCCNC(=O)c1ccc2c(c1)CCC2	-3	-9	-5	0	-1	nt	nt
SMILES	ADAM17 inh	PLCb3 inh	ADAM10 inh	KLK7 zymogen act	PLC-gamma1 inh	proKLK7 act conf	EDANS-DABCYL int
COc1ccccc1-c1nnc(SC2CCc3ccccc3NC2=O)s1 (stereo not drawn)	-11	-2	-23	13*	1	-4	6.3*
O=C(NC1CCCCN(Cc2cccc(Cl)c2)C1=O)c1c(F)cccc1F (stereo not drawn)	-3	0	1	0	-1	nt	nt
Cc1ccc(N2C=Nc3ccc(C)c4nc(C)cc2c34)cc1	-147	i	-475	49*	i	-20	-21
N#Cc1cnn2c(-c3ccc(Cl)cc3Cl)ccnc12	-227	i	i	20*	i	21*	22*
CC1CCN(Cc2cc(=O)oc3cc4c(cc23)CCCC4)CC1	-5	-4	10	1	-3	nt	nt
CC(=O)O[C@@H]1C=C[C@@H](C#Cc2ccc(C(C)(C)C)cc2)O[C@@H]1COC(=O)NC(C)C	0	-7	-4	0	-2	nt	nt
COc1ccc(CCN2CC(=O)N3CCc4ccc(N5CCOCC5)cc4C3CC2=O)cc1OC (stereo not drawn)	3	0	-20	0	4	nt	nt
O=C(CCN1CCCCO1)N1CCCC(Nc2ccc(F)c(F)c2)C1 (stereo not drawn)	-2	-3	-1	1	4	nt	nt
c1cc(-c2cnc3cccnn23)c2cccnc2c1	-262	i	i	18*	i	18*	22*
COc1cc2ccc(CC(N)=O)cc2cc1OC	-5	-1	-10	-1	5	nt	nt
COc1ccc(S[C@]2(C(=O)N3CCOCC3)CC(=O)N(C(=O)Nc3ccc(C)c(Cl)c3)[C@@H]2c2ccc(OC)cc2)cc1	4	2	6	0	3	nt	nt
Nc1cc2nn(-c3ccccc3)nc2cc1Cl	-182	i	i	21*	-457	-50	-39
N=c1c(C(=O)NC2CCCCC2)cc2c(=O)n3ccccc3nc2n1CC1CCCO1 (stereo not drawn)	i	i	i	53*	i	8	21*
O=C(CC(SCCO)c1ccc2c(c1)OCO2)c1ccco1 (stereo not drawn)	-1	-30	0	17*	-25	48*	46*
CCOC(=O)C1=C(CSc2nc(-c3ccccc3)ccc2C#N)OC(N)=C(C#N)C1c1ccccc1 (stereo not drawn)	-160	i	-492	470*	i	585*	566*
O=C(Nc1nnc([C@@H]2C[C@H](O)[C@@H](CO)O2)s1)NC(c1ccccc1)c1ccccc1	-6	-2	-16	0	2	nt	nt
CCC(C)[C@H]1CNC(=S)N1CCc1cc(C(F)(F)F)cc(C(F)(F)F)c1 (stereo partly drawn)	6	-2	15	0	-1	nt	nt
CCNC(=S)Nc1ccc2c(c1)c(=O)n(C)n2CC=C(C)C	i	i	i	46*	i	31*	33*

Source: PubChem BioAssay
